TTR transcr act – TTR transcription activators in neuroblastoma reporter cells, primary screen, cell-based, luminescence, SH-SY5Y, TTR promoter Gaussia luciferase; activation, % at 16.7 µM; 92,000 tested, 1.3% active; AID 1117267, 2014; 100% = recombinant luciferase protein wells;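 active = activation above the mean of all tested compounds plus 3 SD, cut at about 9.5% in these data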;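 note: cells exposed to compounds for one day before reading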
HuH7 TTR inh – TTR promoter reporter inhibitors in hepatoma cells, counter-screen for TTR transcription activator project, cell-based, luminescence, HuH7 hepatoma; HuH7 TTR promoter-Gaussia luciferase reporter; 1,100 tested, 4% active; shares compounds with TTR transcr act; inhibition, % at 16.7 µM; AID 1117279, 2014;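 active = average inhibition above the solvent-only control wells' mean plus 3 SD, cut at about 15% in these data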;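 note: inhibitors lower well luminescence so higher value means more inhibition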
TTR up confirm – TTR transcription activators, retest, confirmation, cell-based, luminescence, SH-SY5Y, triplicate. shares compounds with TTR transcr act. activation, % at 16.7 µM. SHSY5Y TTR promoter Gaussia luciferase; 100% = purified Lucia enzyme wells, no cells. 1,100 tested, under 10 active;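 active = mean activation above a set limit taken from the earlier primary screen, cut at about 11% in these data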
Of the large screens only hits and unclear results are named; the others gave an inactive call (follow-up assays come after a bar, where shown). Many of the other results were omitted from the sample, so hits are more common in it than they were.

COC(=O)[C@]12C[C@H](CC(=O)N3CCN(C(=O)C4CC4)CC3)C(=O)N(Cc3ccccc3)C1=C[C@H](COCc1ccccc1)O[C@@H]2C	none
COc1ccc(C(C)(NC(C)=O)c2nc(-c3cccc(C(=O)O)c3)cs2)cc1 (stereo not drawn)	TTR transcr act 10.0 | HuH7 TTR inh inactive | TTR up confirm inactive
NC(=O)C1CCN(c2nc(-c3ccc4c(c3)OCCCO4)cs2)CC1	none
CCOc1ccccc1NC(=O)c1cc(Cl)ccc1NC(=O)c1ccco1	TTR transcr act 12.1 | HuH7 TTR inh inactive | TTR up confirm inactive
O=C(NCCO)[C@H](Cc1ccccc1)NC1(C(=O)NCCN2CCOCC2)CCCCC1	none
CC(=Nc1ccccc1)C1=C(O)COC1=O	TTR transcr act 18 | HuH7 TTR inh inactive | TTR up confirm inactive
CCN(CC)S(=O)(=O)c1ccc2c(c1)nc(SC(C)C(=O)NCC1CCCO1)n2CC (stereo not drawn)	none
CSc1nnnn1-c1ccc(C)c(Cl)c1	none
O=C(COC(=O)c1c(F)cccc1F)Nc1ccc(N2CCCCC2)cc1	none
CC1SC(c2ccccc2Cl)NC1=O (stereo not drawn)	TTR transcr act 10.8 | HuH7 TTR inh inactive | TTR up confirm inactive
COc1ccc(NC(=O)CSc2nc3ccccc3c(=O)n2CCCN2CCOCC2)c(OC)c1	none
Cc1ccc(NC(=O)c2sccc2C)nc1	none
COC(=O)[C@]12CCCCC=C1N(Cc1ccc(OC)cc1)C(=O)[C@@H]2CC(=O)NCCC(C)C	none
CCCCCCCCN1C(=O)[C@@H](CC(=O)NCCCOC)C[C@@]2(C(=O)OC)C1=C[C@H](C(C)C)O[C@@H]2C1CC1	none
C[C@H](CO)N1C[C@H](C)[C@@H](CN(C)S(=O)(=O)c2ccccc2)OCc2cn(nn2)CCCC1=O	none
CC12CN(C(=O)c3ccc([N+](=O)[O-])cc3)CC(C)(CN(C(=O)c3ccc([N+](=O)[O-])cc3)C1)C2=O	none
Cc1ccc(S(=O)(=O)N2CCN(C(=O)CN3C(=O)NC(C)(c4ccc5ccccc5c4)C3=O)CC2)cc1 (stereo not drawn)	none
C[C@@H]1CCN(C2CC2)S(=O)(=O)c2ccc(N3CCC[C@H]3C)cc2O1	none
CSc1nnnn1-c1ccc(C(=O)O)cc1	TTR transcr act 18.9 | HuH7 TTR inh inactive | TTR up confirm inactive
CCCCN(C)S(=O)(=O)c1c(C)[nH]c(=O)[nH]c1=O	none
c1ccc(CCNc2ccc3nncn3n2)cc1	none
COc1ccc(NC(=O)Nc2nnc(N3CCCCC3C)s2)cc1OC (stereo not drawn)	none
CC(C)(C)OC(=O)N1CCC(N[C@@H](Cc2ccccc2)C(=O)NCCc2c[nH]c3ccccc23)(C(=O)NC2CCCCC2)CC1	none
CCOC(=O)N1CCN(C(=O)C[C@H]2C(=O)N(CCCOC)C3=CCCC[C@@]32C(=O)OCC)CC1	none
CCCCNC(=O)Cn1cnc2c(cnn2-c2ccc(C)c(C)c2)c1=O	none
Cc1noc(C)c1COC(=O)c1cc(=O)[nH]c2ccccc12	TTR transcr act 31 | HuH7 TTR inh inactive | TTR up confirm inactive
CCOC(=O)C1CCN(C(=O)C(C)(C)NC(=O)Nc2ccc(Cl)cc2Cl)CC1	none
Cc1ccc(NC(=O)C2CCCCC2C(=O)O)cc1C (stereo not drawn)	none
Cc1ccc(C(=O)Nc2ccc3c(c2)CCC3)cc1	none
CCCCOC(=O)CCN1C(=O)/C(=C/c2ccccc2)SC1=S	none
Cc1ccccc1CN1CCCCC(NC(=O)Nc2ccccc2-c2ccccc2)C1=O (stereo not drawn)	none
COc1cccc2c(NCc3ccccc3)nc(-n3c(N)nc4ccccc43)nc12	none
CC(C)(C)CN1CCN(CC#Cc2ccccc2)CC1CCO (stereo not drawn)	none
COc1ccc(OC)c(NC(=O)CSCC(=O)O)c1	TTR transcr act 23.4
CC1=C(C(=O)Nc2ccc(C)cc2)C(c2ccc(N(C)C)cc2)NC(=O)N1 (stereo not drawn)	none
O=C(Cn1c(CCCO)nc2ccccc21)Nc1ccccc1-c1ccccc1	none
Cn1nnnc1-c1cc(Br)ccc1NC(=O)c1ccccc1	TTR transcr act 10 | HuH7 TTR inh inactive | TTR up confirm inactive
CC(NC(=O)[C@H](C)NC(=O)c1ccco1)c1ccc(S(N)(=O)=O)cc1 (stereo partly drawn)	none
O=C(OCC#CCSc1nnc(-c2cccc3ccccc23)o1)c1ccc(Cl)c(C(F)(F)F)c1	none
CC(=O)Nc1ccc(S(=O)(=O)NN=CCCc2ccccc2)cc1	none
Cc1cccc(C)c1NC(=O)C(C1CC1)n1c(-c2ccc(C(F)(F)F)cc2)nc2ccccc21 (stereo not drawn)	none
Nc1nnnn1/N=C/c1cc(Br)ccc1O	TTR transcr act 12 | HuH7 TTR inh inactive | TTR up confirm inactive
COc1ccc(C2/C(=C(/O)c3ccc(F)cc3)C(=O)C(=O)N2CCCN(C)C)cc1 (stereo not drawn)	TTR transcr act 12.2 | HuH7 TTR inh inactive | TTR up confirm inactive
C1CCCN(CCCCN2CCCCCC2)CC1	TTR transcr act 10 | HuH7 TTR inh inactive | TTR up confirm inactive
CCn1c(=O)c(C)nn2c3ccccc3nc12	none
O=C(Nc1ccc(C(F)(F)F)cc1)OC1CC2CC1[C@H]1CCCCN1[C@H]2Cc1ccccc1 (stereo partly drawn)	none
CC(C)(Cc1nc2ccccc2[nH]1)C(=O)O	none
COC(=O)C1CN(CCO)CCS(=O)(=O)N1Cc1cn(Cc2cccc(Cl)c2)nn1 (stereo not drawn)	none
O=C(Nc1nc2c(Br)cccc2s1)c1ccc2c(c1)OCCO2	none
Cc1cn([C@H]2C[C@H](O)[C@@H](CNC(=O)[C@H]3CCC(=O)N3)O2)c(=O)[nH]c1=O	none
O=C(Nc1ccc2c(c1)OCCO2)C1CCCN1C(=O)Nc1ccc(F)cc1 (stereo not drawn)	none
CN1C2=N[C@@H](c3ccc4ccccc4c3)CC(=O)N2/C(=C\c2ccccc2)[C@H]1c1ccccc1	none
CSc1ccccc1C(=O)Nc1cccc(N(C)S(C)(=O)=O)c1	none
O=C1[C@H]2[C@@H](c3ccc(F)cc3)N3C(=O)N(c4cccc(Br)c4)C(=O)[C@@]3(Cc3ccccc3)[C@H]2C(=O)N1C1CCCCC1	none
CC1CCN(c2nnc(N3CCC(C)CC3)c3ccccc23)CC1	TTR transcr act 15.3
CCOCCCNC(=O)Cn1cnc2c(cnn2-c2ccc(F)cc2)c1=O	none
COc1ccccc1CN[C@@H]1CC[C@@]23CCCN2C(=O)CCC[C@H]3C1	none
CC1CC(=O)Nc2ccccc2N1C(=O)CSc1nnnn1C (stereo not drawn)	TTR transcr act 14 | HuH7 TTR inh inactive | TTR up confirm inactive
CC(C)(O)C#Cc1ccc(C(=O)NCCc2ccc(S(N)(=O)=O)cc2)cc1	none
CC(C)NC(=O)C1(C)CCN1C(=O)c1cccc(F)c1 (stereo not drawn)	none
O=S1(=O)CCN(CCc2ccccc2)CC1	none

Bioassay records (PubChem BioAssay)
